PubChem BioAssay (Tox21)
Results filed as inconclusive are left out. Active and inactive are the calls of the source. Unless noted, the call rests on the fitted dose curve; in most records, active means well fitted curve in the direction sought with a large enough effect in the repeat runs; inconclusive means weak or mixed curves; inactive means no such curve, though single readings can be large; an effect the other way counts as inactive or inconclusive.

Assays:
[1] = qHTS assay to identify small molecule agonists of the vitamin D receptor (VDR) signaling pathway - cell viability counter screen (AID 743224); further: series mostly up to about 63 µM; on the % scale 0 is the no-effect control and ±100 the full control effect; nearly all actives have a fitted effect of over 50% in size
Method in brief: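 VDR-bla cell line, quantitative HTS format; 16 h compound incubation (37C, 5% CO2); ATP-based CellTiter-Glo luminescence measured in the reporter assay wells.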

[2] = qHTS assay to identify small molecule antagonists of the vitamin D receptor (VDR) signaling pathway - cell viability counter screen (AID 743225); further: on the % scale 0 is the no-effect control and ±100 the full control effect; nearly all actives have a fitted effect of over 50% in size
Method in brief: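 Read-out: CellTiter-Glo luminescence measured 30 min after reagent addition at room temperature. Cells were VDR-bla HEK 293T exposed 16 h at 37C, 5% CO2, to compound with 3 nM final calcitriol agonist.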

[3] = qHTS assay to identify small molecule agonists of the NFkB signaling pathway (AID 1159509; active means well fitted curve in the direction sought with a large enough effect in the signal ratio in the repeat runs, not every such curve was filed as active; the % refers to the signal ratio; further: series mostly up to about 61 µM; on the % scale 0 is the no-effect control and ±100 the full control effect)
Method in brief: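 NFkB-bla ME-180 cells carry a beta-lactamase reporter under an NF-kB response element. They were plated overnight, then exposed to compounds for 5 h at 37 C. Read-out is LiveBLAzer FRET after 1.5 hr at room temperature (405 nm excitation; 460/530 nm emission).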

[4] = qHTS assay to identify small molecule agonists of the NFkB signaling pathway - cell viability counter screen (AID 1159515; calls by dose curve; further: series mostly up to about 61 µM; on the % scale 0 is the no-effect control and ±100 the full control effect; nearly all actives have a fitted effect of over 55% in size)
Method in brief: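 Viability in NFkB-bla ME-180 cells was measured by CellTiter-Glo luminescence, 30 min room temperature, in wells already treated 5 hr with compounds and read for reporter FRET.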

[5] = qHTS assay to identify small molecule agonists of the endoplasmic reticulum stress response signaling pathway (AID 1159516; active means well fitted activation curve with a large enough effect in the signal ratio in the repeat runs, not every such curve was filed as active; the % refers to the signal ratio; further: on the % scale 0 is the no-effect control and ±100 the full control effect)
Method in brief: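 ER stress element reporter (bla) in HeLa. 1,500 cells/well, overnight attachment; 5 hr compound; 2 hr RT substrate; dual-emission fluorescence.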

[6] = qHTS assay to identify small molecule agonists of the endoplasmic reticulum stress response signaling pathway - cell viability counter screen (AID 1159517; calls by dose curve;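 further: HeLa cells carrying an ER stress response element beta-lactamase reporter; series mostly up to about 61 µM; on the % scale 0 is the no-effect control and ±100 the full control effect; nearly all actives have a fitted effect of over 50% in size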)
Method in brief: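 ESRE-bla HeLa cells, 1,500 per well, seeded overnight then treated with compounds for 5 hr at 37 C. After the beta-lactamase read, viability in the same wells is measured by CellTiter-Glo luminescence after 30 min at room temperature.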

[7] = qHTS assay to identify small molecule antagonists of the retinoid-related orphan receptor gamma (ROR-gamma) signaling pathway - cell viability counter screen (AID 1159520); further: on the % scale 0 is the no-effect control and ±100 the full control effect; nearly all actives have a fitted effect of over 50% in size
Method in brief: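 Tet-on ROR gamma CHO cells were given compounds for 2 hr, then doxycycline hyclate at 1 uM final, and incubated 16 hr at 37 C. Viability was measured as ATP content by CellTiter-Glo luminescence.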

[8] = target: Nuclear receptor ROR-gamma (Homo sapiens) (UniProt P51449); experiment: qHTS assay to identify small molecule antagonists of the retinoid-related orphan receptor gamma (ROR-gamma) signaling pathway (AID 1159521)
Method in brief: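 CHO Tet-on RORγ, RORE-luc reporter. Cpd 2 h pre-incubation, then dox hyclate 1 uM final, 16 h, 37 C/5% CO2. ONE-Glo luminescence; decrease = antagonist.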

[9] = qHTS assay to identify small molecule agonists of the AP-1 signaling pathway - cell viability counter screen (AID 1159525; calls by dose curve; further: nearly all actives have a fitted effect of over 55% in size)
Method in brief: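 AP-1-bla ME-180 cells in Opti-MEM with 0.5% dialyzed FBS, compound exposure 5 h at 37 C in 15-point titration. Viability read in the same wells as ATP content by CellTiter-Glo luminescence, normalised to tetra-n-octylammonium bromide and DMSO controls.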

[10] = qHTS assay to identify small molecule agonists of the AP-1 signaling pathway (AID 1159526; calls by dose curve; further: on the % scale 0 is the no-effect control and ±100 the full control effect)
[11] = target: Retinoic acid receptor RXR-alpha (Homo sapiens) (UniProt P19793); experiment: qHTS assay to identify small molecule agonists of the RXR signaling pathway (AID 1159527; calls by dose curve; further: on the % scale 0 is the no-effect control and ±100 the full control effect; nearly all actives have a fitted effect of over 35% in size)
Chain of Retinoic acid receptor RXR-alpha (Homo sapiens) (P19793 whole entry, looked up): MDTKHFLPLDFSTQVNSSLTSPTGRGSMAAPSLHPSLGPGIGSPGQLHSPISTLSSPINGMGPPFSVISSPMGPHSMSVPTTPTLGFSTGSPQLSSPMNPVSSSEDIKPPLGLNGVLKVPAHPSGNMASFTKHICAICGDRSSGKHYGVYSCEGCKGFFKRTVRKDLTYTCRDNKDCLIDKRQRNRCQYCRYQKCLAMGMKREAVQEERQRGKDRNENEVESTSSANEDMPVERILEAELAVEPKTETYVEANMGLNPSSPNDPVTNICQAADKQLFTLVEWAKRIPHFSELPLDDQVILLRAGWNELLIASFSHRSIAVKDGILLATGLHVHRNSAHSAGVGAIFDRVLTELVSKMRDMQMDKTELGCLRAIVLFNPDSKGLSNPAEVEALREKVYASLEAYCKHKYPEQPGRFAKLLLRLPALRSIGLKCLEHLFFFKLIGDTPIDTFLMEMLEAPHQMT
Method in brief: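 Read-out: beta-lactamase FRET ratio (405 nm excitation, 460 and 530 nm emission) after 2 hr substrate loading at room temperature. Cells were RXR-alpha-UAS-bla HEK 293T treated with compounds for 16 hr in 2% charcoal-stripped FBS medium.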

[12] = qHTS assay to identify small molecule agonists of the RXR signaling pathway - cell viability counter screen (AID 1159529)
Method in brief: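 HEK 293T RXRa-bla cells, 2% CS-FBS; 5 h settle; cpd 16 h 37 C, 5% CO2; CellTiter-Glo 30 min RT, luminescence. Tetraoctyl ammonium bromide as positive control.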

[13] = qHTS assay to identify small molecule antagonists of the retinoid acid receptor (RAR) signaling pathway - cell viability counter screen (AID 1159551); further: on the % scale 0 is the no-effect control and ±100 the full control effect; nearly all actives have a fitted effect of over 35% in size
Method in brief: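 Following overnight attachment, C3RL4 reporter cells received DMSO-dissolved compounds and then retinol (1 uM final). Six hours later at 37 C, ATP content was measured by CellTiter-Glo luminescence.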

[14] = qHTS assay to identify small molecule antagonists of the retinoic acid receptor (RAR) signaling pathway (AID 1159552)
Method in brief: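 Cells of the C3RL4 line were seeded, incubated overnight, then dosed with compounds in DMSO followed immediately by retinol (1 uM final). Six hours later luciferase detection reagent went in; signal was measured after 30 min at RT.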

[15] = qHTS assay to identify small molecule agonists of the retinoic acid receptor (RAR) signaling pathway (AID 1159553); further: on the % scale 0 is the no-effect control and ±100 the full control effect
Method in brief: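 Cell line C3RL4, RARE luciferase reporter. Treatment: compounds in DMSO, 6 hr, 37 C, 5% CO2, after overnight plating. Detection: luminescence, 30 min RT after reagent.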

[16] = qHTS assay to identify small molecule antagonists of the estrogen related receptor (ERR) signaling pathway - cell viability counter screen (AID 1224818)
Method in brief: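 Here, ERR cells are plated at 2,000 cells per well, allowed 6 h to attach, and treated with compounds in DMSO for 17.5 h at 37 C. CellTiter-Fluor is then added and fluorescence read after 30 min.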

[17] = qHTS assay to identify small molecule antagonists of the estrogen related receptor signaling pathway with the pleiotropic PPARgamma coactivator (PGC) cell viability counter screen (AID 1224822)
Method in brief: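 qHTS format, DMSO compound stocks pin-transferred onto PGC/ERR cells 6 h after plating; 17.5 h exposure at 37 C, then CellTiter-Fluor fluorescence.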

CN1CCC(=C2c3ccccc3CC(=O)c3sccc32)CC1
inactive: Potency [1] | Potency [2] | outcome [3] | outcome [4] | outcome [5] | outcome [6] | outcome [7] | Potency [8] | Potency [9] | outcome [10] | Potency [11] | Potency [12] | outcome [13] | Potency [14] | Potency [15] | outcome [16] | outcome [17]

CCCCCOC(=O)CCCCC
inactive: Potency [1] | Potency [2] | outcome [3] | outcome [4] | outcome [5] | outcome [6] | outcome [7] | Potency [8] | Potency [9] | outcome [10] | Potency [11] | Potency [12] | outcome [13] | Potency [14] | Potency [15]

CC(C)(O)C#CC(C)(C)O
inactive: Potency [1] | Potency [2] | outcome [3] | outcome [4] | outcome [5] | outcome [6] | outcome [7] | Potency [8] | Potency [9] | outcome [10] | Potency [11] | Potency [12] | outcome [13] | Potency [14] | Potency [15]

COC(=O)c1cc(C(=O)OC)cc(S(=O)(=O)O)c1
inactive: Potency [1] | Potency [2] | outcome [3] | outcome [4] | outcome [5] | outcome [6] | outcome [7] | Potency [8] | Potency [9] | outcome [10] | Potency [11] | Potency [12] | outcome [13] | Potency [14] | Potency [15]

NC(=O)c1ccc([N+](=O)[O-])cc1
inactive: Potency [1] | Potency [2] | outcome [3] | outcome [4] | outcome [5] | outcome [6] | outcome [7] | Potency [8] | Potency [9] | outcome [10] | Potency [11] | Potency [12] | outcome [13] | Potency [14] | Potency [15]

N[C@H](C(=O)O)c1ccc(O)cc1
inactive: Potency [1] | Potency [2] | outcome [3] | outcome [4] | outcome [5] | outcome [6] | activity, negative = cytotoxicity [7] 3.98% [at 19 µM] | Potency [8] | viability change, negative = cytotoxic [9] 10.2% [at 15.8 µM] | outcome [10] | Potency [11] | Potency [12] | activity change, negative = cytotoxicity [13] 1.22% [at 19 µM] | activity, negative = inhibition [14] -7.38% [at 19 µM] | Potency [15]

O=C1CCCCCCCCCCCN1
inactive: Potency [1] | Potency [2] | outcome [3] | outcome [4] | outcome [5] | outcome [6] | outcome [7] | Potency [8] | Potency [9] | outcome [10] | Potency [11] | Potency [12] | outcome [13] | Potency [14] | Potency [15]

CCC=O
inactive: Potency [1] | Potency [2] | outcome [3] | outcome [4] | outcome [5] | outcome [6] | outcome [7] | Potency [8] | Potency [9] | outcome [10] | Potency [11] | Potency [12] | outcome [13] | Potency [14] | Potency [15]

Cc1ccc(Cl)cc1Cl
inactive: Potency [1] | Potency [2] | outcome [3] | outcome [4] | outcome [5] | outcome [6] | outcome [7] | Potency [8] | Potency [9] | outcome [10] | Potency [11] | Potency [12] | outcome [13] | Potency [14] | Potency [15]

CN1CCCC1
inactive: Potency [1] | Potency [2] | outcome [3] | outcome [4] | outcome [5] | outcome [6] | outcome [7] | Potency [8] | Potency [9] | outcome [10] | Potency [11] | Potency [12] | outcome [13] | Potency [14] | Potency [15]

NS(=O)(=O)c1ccccc1Cl
inactive: Potency [1] | Potency [2] | outcome [3] | outcome [4] | outcome [5] | outcome [6] | outcome [7] | Potency [8] | Potency [9] | outcome [10] | Potency [11] | Potency [12] | outcome [13] | Potency [14] | Potency [15]

COc1cc(C(=O)N2CCCCCCC2)cc(OC)c1OC
inactive: Potency [1] | Potency [2] | outcome [3] | outcome [4] | outcome [5] | outcome [6] | outcome [7] | Potency [8] | Potency [9] | outcome [10] | Potency [11] | Potency [12] | outcome [13] | Potency [14] | Potency [15]

CC(C)(O)C(=O)c1ccccc1
inactive: Potency [1] | Potency [2] | outcome [3] | outcome [4] | outcome [5] | outcome [6] | outcome [7] | Potency [8] | Potency [9] | outcome [10] | Potency [11] | Potency [12] | outcome [13] | Potency [14] | Potency [15]

NC(=O)c1ccc(N)cc1
inactive: Potency [1] | Potency [2] | outcome [3] | outcome [4] | outcome [5] | outcome [6] | outcome [7] | Potency [8] | Potency [9] | outcome [10] | Potency [11] | Potency [12] | outcome [13] | Potency [14] | Potency [15]

CN1CC(=O)NC1=N
inactive: Potency [1] | Potency [2] | outcome [3] | outcome [4] | outcome [5] | outcome [6] | outcome [7] | Potency [8] | Potency [9] | outcome [10] | Potency [11] | Potency [12] | outcome [13] | Potency [14] | Potency [15]

C[N+](C)(C)CC(O)CC(=O)[O-] (configuration not stated)
inactive: Potency [1] | Potency [2] | outcome [3] | outcome [4] | outcome [5] | outcome [6] | outcome [7] | Potency [8] | Potency [9] | outcome [10] | Potency [11] | Potency [12] | outcome [13] | Potency [14] | Potency [15]

COC(=O)c1ccc(C)cc1C1=NC(C)(C(C)C)C(=O)N1 (configuration not stated)
inactive: Potency [1] | Potency [2] | outcome [3] | outcome [4] | outcome [5] | outcome [6] | outcome [7] | Potency [8] | Potency [9] | outcome [10] | Potency [11] | Potency [12] | outcome [13] | Potency [14] | Potency [15]

Cc1cnc(NS(=O)(=O)c2ccc(N)cc2)nc1
inactive: Potency [1] | Potency [2] | outcome [3] | outcome [4] | outcome [5] | outcome [6] | outcome [7] | Potency [8] | Potency [9] | outcome [10] | Potency [11] | Potency [12] | outcome [13] | Potency [14] | Potency [15]
